TDP1 cell CPT: DT40-hTDP1 cell growth loss with CPT. chicken DT40 Tdp1-/-;hTDP1 cells + 20 nM CPT, ATP luminescence, 48 h. Potency, µM (doses to about 46.2 µM), hits mostly inhibitors. 12% of 420,000 active; also: nearly all actives have a fitted effect of over 55% in size
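Chicken DT40 Tdp1-/- cells complemented with human TDP1, 400 cells/well, exposed to compounds plus 20 nM camptothecin for at least 48 h at 37 C; viability read as ATP content by CellTiter-Glo luminescence.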
TDP1 inh: blocks human tyrosyl-DNA phosphodiesterase 1; Q9NUW8; recombinant TDP1, AlphaScreen DNA substrate cleavage; Potency, µM (top dose mostly 130 µM), actives largely listed as inhibitors; 0.28% of 350,000 active; AID 485290; also: nearly all actives have a fitted effect of over 40% in size
Target sequence (Q9NUW8 whole entry, looked up): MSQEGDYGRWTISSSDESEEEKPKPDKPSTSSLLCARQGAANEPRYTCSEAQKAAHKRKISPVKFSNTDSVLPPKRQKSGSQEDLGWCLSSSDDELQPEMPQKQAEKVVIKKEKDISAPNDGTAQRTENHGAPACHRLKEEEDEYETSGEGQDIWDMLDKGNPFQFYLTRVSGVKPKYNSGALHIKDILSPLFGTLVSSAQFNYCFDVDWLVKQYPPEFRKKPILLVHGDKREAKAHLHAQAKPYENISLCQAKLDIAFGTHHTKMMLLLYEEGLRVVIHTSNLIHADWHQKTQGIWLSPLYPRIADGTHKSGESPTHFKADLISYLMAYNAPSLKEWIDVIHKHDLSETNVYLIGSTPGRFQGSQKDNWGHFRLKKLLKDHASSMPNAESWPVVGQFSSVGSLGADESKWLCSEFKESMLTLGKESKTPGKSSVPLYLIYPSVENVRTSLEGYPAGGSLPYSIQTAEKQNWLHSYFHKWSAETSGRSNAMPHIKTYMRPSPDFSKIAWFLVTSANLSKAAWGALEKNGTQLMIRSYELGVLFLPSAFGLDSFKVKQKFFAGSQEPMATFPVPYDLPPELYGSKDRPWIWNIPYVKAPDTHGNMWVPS
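Tdp1 1 nM final; 15 min RT w/ cpd; substrate 15 nM, 5 min; beads 10 ug/ml, 10 min; AlphaScreen read. Neg ctrl: no enzyme.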
VP16 counter: inhibits Gal4-VP16 luciferase reporter, ROR gamma counter-screen | Drosophila S2 Gal4-VP16 UAS-luciferase, luminescence, 20 h | 3.5% of 310,000 active | Potency, µM (series often up to 53.6 µM), actives largely listed as inhibitors;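 also: Gal4-VP16 expression switched on by copper sulfate through the metallothionein promoter; nearly all actives have a fitted effect of over 50% in size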
RORgamma inh: ROR gamma (mouse) transcription inhibition. P51450. Drosophila S2 Gal4-RORgamma UAS-luciferase reporter, 20 h. Potency, µM (highest dose often 53.6 µM), hits mostly inhibitors. 5.4% of 310,000 active; also: nearly all actives have a fitted effect of over 60% in size
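In this cell-based reporter format, copper sulfate (700 uM final) drives Gal4–ROR gamma fusion expression from a metallothionein promoter in Drosophila Schneider cells; compounds preincubated 1 hr, reporter read after 20 hr at ambient temperature.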
DT40 TDP1 no CPT: qHTS for Inhibitors of human tyrosyl-DNA phosphodiesterase 1 (TDP1): qHTS in cells in absence of CPT; DT40 Tdp1-/- hTDP1 cells, no CPT, ATP luminescence, 48 h; Potency, µM (series often up to 46.2 µM), hits mostly inhibitors; 15% of 420,000 active; AID 686978, 2013; also: nearly all actives have a fitted effect of over 55% in size
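Stably hTDP1-transfected Tdp1-null chicken DT40 cells were treated with library compounds minus camptothecin and grown for at least 48 hr at 37 °C, after which cellular ATP was quantified by luminescence.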
Of the large screens only hits and unclear results are named; the others gave an inactive call. A selection: hits, their analogues and other compounds. The true share with any hit is near 19%. Calls follow the shape of the dose curve; as a rule, active = well fitted curve in the direction sought with a large enough effect; inconclusive = small, poorly fitted or top-dose-only effect, or another doubt; inactive = no such curve, though single readings can be large; an effect the other way counts as inactive or inconclusive.

Cc1cccc(Oc2ncc(-c3ccc(Cl)cc3)cn2)c1C	TDP1 cell CPT inconclusive, RORgamma inh inconclusive, DT40 TDP1 no CPT 20.6µM
O=C(NCCc1ccc(Cl)cc1)c1ccc2nccnc2c1	TDP1 cell CPT inconclusive, DT40 TDP1 no CPT inconclusive
O=C1c2ccccc2C(=O)N1CCN1CCOCC1	none
CCn1c(C)nc2cc(C(=O)NNC(=O)Nc3cccc(Cl)c3)ccc21	none
CCCCCC(=O)N1CCCC(c2nc(-c3ccc(OC)cc3)no2)C1 (stereo not given)	TDP1 cell CPT inconclusive, DT40 TDP1 no CPT 23µM
Cc1ccccc1-c1noc(-c2cc(-c3ccc(F)cc3)n[nH]2)n1	TDP1 cell CPT 21µM, DT40 TDP1 no CPT 23µM (no result: VP16 counter, RORgamma inh)
COC(=O)c1c(NC(=O)Cc2ccccc2)sc2c1CCN(C(C)C)C2	TDP1 cell CPT inconclusive, DT40 TDP1 no CPT inconclusive (no result: TDP1 inh)
COc1ccc(NC(=O)COC(=O)CN2C(=O)C3CCCCC3C2=O)cc1 (stereo not given)	none (no result: TDP1 inh, VP16 counter, RORgamma inh)
O=C(CSc1oc(-c2cccs2)nc1S(=O)(=O)c1ccccc1)Nc1ccc(F)cc1	TDP1 cell CPT 16µM, DT40 TDP1 no CPT inconclusive (no result: VP16 counter, RORgamma inh)
CN1C(C(=O)c2ccccc2)=C(OC(=O)c2ccc(Br)cc2)c2ccccc2S1(=O)=O	TDP1 cell CPT inconclusive, DT40 TDP1 no CPT 21µM (no result: VP16 counter, RORgamma inh)
Cc1ccc(S(=O)(=O)CC(=O)N2CCN(c3nc4c(F)cccc4s3)CC2)cc1	TDP1 cell CPT 21µM, DT40 TDP1 no CPT 18µM (no result: VP16 counter, RORgamma inh)
COc1cc(C(C)=O)ccc1Oc1ncnc2c1cnn2-c1ccc(C)c(C)c1	TDP1 cell CPT 12µM, VP16 counter inconclusive, RORgamma inh inconclusive, DT40 TDP1 no CPT 15µM
Cc1nc(-c2ccc(F)cc2)c(CC(=O)N2CCN(S(=O)(=O)c3ccccc3Br)CC2)s1	TDP1 cell CPT inconclusive
COc1ccc2[nH]cc(CCNc3cc(-c4ccccc4Cl)ncn3)c2c1	TDP1 cell CPT inconclusive, DT40 TDP1 no CPT 3.66µM (no result: TDP1 inh)
OCc1ccccc1N=c1ssnc1Cl	none (no result: TDP1 cell CPT, DT40 TDP1 no CPT)
CCN1CCN(c2nc(NCCO)c3ccccc3n2)CC1	none
COc1ccc(-c2cnnc(N/N=C/c3ccc(O)cc3)n2)cc1	TDP1 cell CPT inconclusive, DT40 TDP1 no CPT 12µM
COC(=O)CS(=O)(=O)c1cccc2cccnc12	TDP1 cell CPT inconclusive
Cc1ccc(OCc2cc(C(=O)N(C)CCc3nc4ccccc4[nH]3)no2)cc1C	TDP1 cell CPT 15µM, DT40 TDP1 no CPT 21µM (no result: TDP1 inh)
CCCN(C(=O)Cc1nc(-c2ccc(OC)cc2)no1)c1ccccc1C	TDP1 cell CPT 21µM, DT40 TDP1 no CPT inconclusive (no result: VP16 counter, RORgamma inh)
CCOC(=O)C1(CCc2ccccc2)CCN(Cc2ccc(C(=O)OC)cc2)CC1	TDP1 cell CPT inconclusive, DT40 TDP1 no CPT 16µM (no result: TDP1 inh)
Nc1nc2c(ncn2[C@@H]2O[C@H](CNC(=O)[C@H](N)Cc3cncn3COCc3ccccc3)[C@@H](O)[C@H]2O)c(=O)[nH]1	none (no result: TDP1 inh, VP16 counter, RORgamma inh)
O=c1c(O)c(-c2cccc(O)c2)oc2ccccc12	TDP1 cell CPT inconclusive, RORgamma inh inconclusive, DT40 TDP1 no CPT inconclusive
COc1cc(/C=N/Nc2nnc3c(n2)[nH]c2ccccc23)ccc1O	TDP1 inh inconclusive
Cc1sc(NC(=O)c2ccco2)c(C(c2ccccc2)N2CCC(C)CC2)c1C (stereo not given)	TDP1 cell CPT 10.3µM, DT40 TDP1 no CPT 6.51µM
COc1cc2nc(SCc3ccc(Cl)cc3Cl)n(Cc3cccs3)c(=N)c2cc1OC	TDP1 cell CPT inconclusive, VP16 counter 16µM, RORgamma inh inconclusive, DT40 TDP1 no CPT inconclusive
C=CCNC(=S)NNc1nc2sc3c(c2c(=O)[nH]1)CC(C)(C)OC3	VP16 counter 10µM, RORgamma inh 5.62µM, DT40 TDP1 no CPT inconclusive
CCCN1CNC(=S)N(c2ccc(C(=O)OCC)cc2)C1	none
Cc1ccc(NC(=O)CCC(=O)NNC(=O)c2ccco2)c(C)c1	none

Compound activity: PubChem BioAssay, National Center for Advancing Translational Sciences (NCATS)
